Shiga toxin inh – inhibitors of Shiga toxin in Vero cells; Vero cells, Shiga toxin protein synthesis inhibition reporter; inhibition, % at 38.7 µM; actives 9.2% (n = 290,000); AID 2315; in the data active = inhibition mostly above about 28%, no sharp cut-off; inactive = mostly below about 43%
Pf growth 96h – inhibits malaria parasite growth, 96 h; P. falciparum luciferase reporter growth, 96 h; AID 504834; Potency, µM (doses to about 28.7 µM), usual class: inhibitors; actives 6.9% (n = 320,000)
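Erythrocytes infected with luciferase-expressing P. falciparum were dispensed at 2% hematocrit and 0.05% parasitemia (final), then incubated with compounds 96 hours at 37 C in 5% CO2. Luminescence after detection reagent addition reported growth.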
Pf growth 48h – P. falciparum growth inhibition at 48 hours (one generation); P. falciparum luciferase growth in erythrocytes, 48 h; Potency, µM (highest dose often 28.7 µM), hits mostly inhibitors; actives 5.9% (n = 310,000); AID 504832
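Firefly luciferase activity from engineered P. falciparum reports growth; inhibitors lower the luminescent signal. Cultures contained 2% hematocrit erythrocytes at 0.1% final parasitemia.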
NS1 function inh – blocks influenza NS1 protein function | Potency, µM (titrated, usually from 46.1 µM) | actives 0.4% (n = 270,000); calls by dose curve; note: actives are rising curves; nearly all actives have a fitted effect of over 50% in size
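Recovery from NS1-induced slow growth read by OD600 in budding yeast switched to galactose assay medium (pH 6.0, -URA) at 1:100 dilution. Compound 23 nl per well; the matching strain lacking NS1 serves as control.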
Cycloheximide cs – counter-screen hit for Shiga toxin inhibitors, cycloheximide; cell reporter, cycloheximide protein synthesis inhibition counterscreen; max response, %; actives 12% (n = 300,000); in the data active = max response mostly above about 13%, no sharp cut-off; inactive = mostly below about 14%; note: read at 38.3 µM for the half of the compounds with a filed dose
Hits are given with their value. Rows were chosen to be rich in hits. Some 21% of all compounds tested hit in one or more screens of this group. Unless noted, calls come from the whole dose curve; as a rule, active = well fitted inhibition curve with a large enough effect; inconclusive = small, poorly fitted or top-dose-only effect, or another doubt; inactive = no such curve, though single readings can be large or run the other way.

What do the screens show for `Cc1noc(C)c1COc1cccc(C(=O)Nc2ccc(C#N)cc2)c1`?
Shiga toxin inh: inactive; Pf growth 96h: inactive; Pf growth 48h: inconclusive; NS1 function inh: inactive; Cycloheximide cs: inactive

How did Cn1cccc1/C=N/NC(=O)c1ccccn1 do in these assays?
Shiga toxin inh: 84; Pf growth 96h: inactive; Pf growth 48h: inactive; NS1 function inh: inactive; Cycloheximide cs: 31

Results for CC(C)c1ccc(/C=C2\SC(=S)N(CCC(=O)N3CCCCC3CCO)C2=O)cc1 (stereo unspecified) ?
Shiga toxin inh: inactive; Pf growth 96h: 9.28µM; Pf growth 48h: inactive; NS1 function inh: inactive; Cycloheximide cs: inactive

How did COc1ccc(-c2c(C)nn3c(N4CCOCC4)cc(C)nc23)cc1OC do in these assays?
Shiga toxin inh: inactive; Pf growth 96h: inconclusive; Pf growth 48h: inconclusive; NS1 function inh: inactive; Cycloheximide cs: inactive

How did CCc1nn(-c2ccccc2)c(N)c1-c1ccc(OC)c(OC)c1 do in these assays?
Shiga toxin inh: inactive; Pf growth 96h: inactive; NS1 function inh: inactive; Cycloheximide cs: inactive

How did CCOC(=O)c1c(C)[nH]c(C)c1S(=O)(=O)N(C)CC(=O)NCc1cccc(Br)c1 do in these assays?
Shiga toxin inh: inactive; Pf growth 96h: 11.7µM; Pf growth 48h: inconclusive; NS1 function inh: inactive; Cycloheximide cs: inactive

What do the screens show for `COc1cc(NC(=S)Nc2ncccc2C)cc(OC)c1OC`?
Shiga toxin inh: inactive; Pf growth 96h: inactive; Pf growth 48h: inactive; NS1 function inh: inactive; Cycloheximide cs: 20

Results for CC(C)=CC(=O)OCC(=O)Nc1ccc(Cl)cc1 ?
Shiga toxin inh: 41; Pf growth 96h: inactive; Pf growth 48h: inactive; NS1 function inh: inactive; Cycloheximide cs: 24

What do the screens show for `CCN1CCC2(CCN(C(=O)c3cc(COc4cc(C)ccc4C)on3)C2)C1` (stereo unspecified)?
Shiga toxin inh: inactive; Pf growth 96h: inactive; Pf growth 48h: inconclusive; NS1 function inh: inactive; Cycloheximide cs: inactive

How did CCN=C1S/C(=C\c2sccc2C)C(=O)N1CC do in these assays?
Shiga toxin inh: 31; Pf growth 96h: inactive; Pf growth 48h: inactive; NS1 function inh: inactive; Cycloheximide cs: 19

What do the screens show for `Cc1ccc(S(=O)(=O)N2CCCC(C(=O)NCCC(C)C)C2)cc1` (stereo unspecified)?
Shiga toxin inh: inactive; Pf growth 96h: inactive; Pf growth 48h: inconclusive; NS1 function inh: inactive; Cycloheximide cs: inactive

How did CC(C)=C(NC(=O)c1ccccc1)C(=O)NCc1ccccc1 do in these assays?
Shiga toxin inh: inactive; Pf growth 96h: inconclusive; Pf growth 48h: inactive; Cycloheximide cs: inactive

Results for Cc1nc2cc([N+](=O)[O-])ccc2c(=O)n1-c1ccc(Br)cc1 ?
Shiga toxin inh: inactive; Pf growth 96h: 13.1µM; Pf growth 48h: inactive; NS1 function inh: inactive; Cycloheximide cs: inactive

Results for CCc1cccc(CC)c1NC(=O)c1ccccc1CCc1ccccc1 ?
Shiga toxin inh: inactive; Pf growth 96h: inactive; Pf growth 48h: 14.7µM; NS1 function inh: inactive; Cycloheximide cs: inactive

Results for c1ccc(CSc2ncccn2)cc1 ?
Shiga toxin inh: inactive; Pf growth 96h: inactive; Pf growth 48h: inactive; NS1 function inh: inactive; Cycloheximide cs: 19

Results for CN(C1CCCCC1)S(=O)(=O)CCNC(=O)c1ccccc1 ?
Pf growth 96h: inactive; Pf growth 48h: inactive

How did O=C1CC2(CCN(C(=O)c3ccccc3Cl)CC2)Oc2ccccc21 do in these assays?
Pf growth 96h: inconclusive; Pf growth 48h: inactive

How did CCCOc1ccccc1C(=O)N1CCCCC1CCN1CCCCC1 (stereo unspecified) do in these assays?
Shiga toxin inh: inactive; Cycloheximide cs: inactive

Results for O=C(NCCC1=CCCCC1)C(c1ccccc1)c1ccccc1 ?
Shiga toxin inh: inactive; Pf growth 96h: inconclusive; Pf growth 48h: inconclusive; NS1 function inh: inactive; Cycloheximide cs: inactive

How did O=C(N/N=C/C(Br)=C\c1ccccc1)c1cccs1 do in these assays?
Shiga toxin inh: 79; Pf growth 96h: 3.7µM; Pf growth 48h: inconclusive; NS1 function inh: inactive; Cycloheximide cs: 74

How did CCOC(=O)N1CCN(S(=O)(=O)c2ccc(F)c(C(=O)Nc3cc(C)cc(C)c3)c2)CC1 do in these assays?
Shiga toxin inh: inactive; Pf growth 96h: inconclusive; Pf growth 48h: 8.3µM; NS1 function inh: inactive; Cycloheximide cs: inactive

Results for N#C/C(=C\c1ccc([N+](=O)[O-])cc1)C(=O)Nc1ccccc1O ?
Shiga toxin inh: inactive; Pf growth 96h: inconclusive; Pf growth 48h: inactive; NS1 function inh: inactive; Cycloheximide cs: 30.6

What do the screens show for `O=C(N/N=C\c1cn(-c2ccccc2)nc1-c1ccccc1)c1ccc2c(c1)OCO2`?
Shiga toxin inh: inactive; Pf growth 96h: 11.7µM; Pf growth 48h: inconclusive; NS1 function inh: inactive; Cycloheximide cs: 15.6

Results for NC(=S)N=Nc1c(O)[nH]c2cc(F)c(F)cc12 ?
Shiga toxin inh: inactive; Pf growth 96h: 9.28µM; Pf growth 48h: inconclusive; NS1 function inh: inactive; Cycloheximide cs: inactive

What do the screens show for `O=C1c2ccccc2NC2(CCCC2)N1O`?
Shiga toxin inh: 53.2; Pf growth 96h: inactive; NS1 function inh: inactive; Cycloheximide cs: 15.6

Results for Fc1ccc(OCCOCCNCC2CCCO2)cc1 (stereo unspecified) ?
Shiga toxin inh: inactive; Pf growth 96h: inactive; Pf growth 48h: inactive; NS1 function inh: inactive; Cycloheximide cs: inactive

What do the screens show for `Cc1ccc(NC(=O)c2ccccc2OCC(=O)Nc2ccccc2F)cc1S(=O)(=O)N(C)C`?
Pf growth 96h: 7.4µM; Pf growth 48h: 9.3µM

What do the screens show for `CC(=O)NC(c1ccccc1)c1cc(Cl)c2cccnc2c1O` (stereo unspecified)?
Shiga toxin inh: inactive; Pf growth 96h: inconclusive; Pf growth 48h: 0.83µM; NS1 function inh: inactive; Cycloheximide cs: inactive

What do the screens show for `Cc1cccc(NC(=O)c2ccc(N(C)C3CCCCC3)c([N+](=O)[O-])c2)n1`?
Shiga toxin inh: 58; Pf growth 96h: inconclusive; Pf growth 48h: inconclusive; NS1 function inh: inactive; Cycloheximide cs: 21

How did Fc1ccc2c(c1)C(c1ccncc1)=NNC(c1cccnc1)=N2 do in these assays?
Shiga toxin inh: inactive; Pf growth 96h: inconclusive; Pf growth 48h: inconclusive; NS1 function inh: inconclusive; Cycloheximide cs: inactive

Results for O=C(Nc1ccc(F)cc1)c1cncs1 ?
Shiga toxin inh: inactive; Pf growth 96h: inactive; Pf growth 48h: inactive; NS1 function inh: inactive; Cycloheximide cs: inactive

What do the screens show for `COC(=O)CCCN=C1SCCN1Cc1ccccc1`?
Shiga toxin inh: inactive; Pf growth 96h: inactive; Pf growth 48h: inactive; NS1 function inh: inactive; Cycloheximide cs: inactive

Results for C#CCOCCOCCOCCNc1nc(N2CCN(C(=O)Cn3cc(CCCN=C(N)N)nn3)CC2)nc(N2CCN(C(=O)[C@H](CCCCN)n3cc(CCCC)nn3)CC2)n1 ?
Pf growth 96h: 11.7µM; Pf growth 48h: 11.7µM

How did CC(N)=NCCCC(N)C(=O)O (stereo unspecified) do in these assays?
NS1 function inh: inactive

What do the screens show for `Cc1cc(=O)n2[nH]c(-c3ccc(F)cc3)cc2n1`?
Shiga toxin inh: 51; Pf growth 96h: inactive; Pf growth 48h: inactive; NS1 function inh: inactive; Cycloheximide cs: 25
